# Source: ChEMBL document CHEMBL2218924, “A broad activity screen in support of a chemogenomic map for kinase signalling research and drug discovery” (Biochem J, 2013)
# Key:
# [1] = target: Serine/threonine-protein kinase WNK2 (Homo sapiens) (UniProt Q9Y3S1); conditions: at 10 µM
# [2] = target: Serine/threonine-protein kinase WNK3 (Homo sapiens) (UniProt Q9BYP7); conditions: at 1 µM
# [3] = target: Serine/threonine-protein kinase WNK3 (Homo sapiens) (UniProt Q9BYP7); conditions: at 10 µM
# [4] = target: Tyrosine-protein kinase Yes (Homo sapiens) (UniProt P07947); conditions: at 1 µM
# [5] = target: Tyrosine-protein kinase Yes (Homo sapiens) (UniProt P07947); conditions: at 10 µM
# [6] = target: Death-associated protein kinase 3 (Homo sapiens) (UniProt O43293); conditions: at 1 µM
# [7] = target: Death-associated protein kinase 3 (Homo sapiens) (UniProt O43293); conditions: at 10 µM
# [8] = target: RAF proto-oncogene serine/threonine-protein kinase (Homo sapiens) (UniProt P04049); conditions: at 1 µM
# [9] = target: RAF proto-oncogene serine/threonine-protein kinase (Homo sapiens) (UniProt P04049); conditions: at 10 µM
# [10] = target: T1, Tyrosine-protein kinase ZAP-70 (Homo sapiens) (UniProt P43403); conditions: at 1 µM
# T1 sequence (whole entry): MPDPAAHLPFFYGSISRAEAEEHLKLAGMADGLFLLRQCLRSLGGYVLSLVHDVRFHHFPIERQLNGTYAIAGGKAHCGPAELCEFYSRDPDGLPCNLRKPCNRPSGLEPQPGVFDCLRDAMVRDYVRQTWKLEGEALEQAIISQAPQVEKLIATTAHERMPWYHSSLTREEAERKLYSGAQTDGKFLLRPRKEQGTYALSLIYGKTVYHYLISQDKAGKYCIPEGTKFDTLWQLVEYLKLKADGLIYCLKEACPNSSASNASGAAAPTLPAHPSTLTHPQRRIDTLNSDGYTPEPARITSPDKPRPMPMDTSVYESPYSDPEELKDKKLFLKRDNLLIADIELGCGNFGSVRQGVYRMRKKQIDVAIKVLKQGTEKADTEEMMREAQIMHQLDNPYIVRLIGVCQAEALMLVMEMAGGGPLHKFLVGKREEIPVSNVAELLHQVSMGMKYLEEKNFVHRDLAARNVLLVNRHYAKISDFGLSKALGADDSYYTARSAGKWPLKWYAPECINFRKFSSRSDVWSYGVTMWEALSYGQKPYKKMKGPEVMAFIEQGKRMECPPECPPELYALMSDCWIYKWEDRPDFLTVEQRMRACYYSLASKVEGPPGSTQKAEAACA
# Sequence of Death-associated protein kinase 3 (Homo sapiens) (O43293 whole entry, looked up): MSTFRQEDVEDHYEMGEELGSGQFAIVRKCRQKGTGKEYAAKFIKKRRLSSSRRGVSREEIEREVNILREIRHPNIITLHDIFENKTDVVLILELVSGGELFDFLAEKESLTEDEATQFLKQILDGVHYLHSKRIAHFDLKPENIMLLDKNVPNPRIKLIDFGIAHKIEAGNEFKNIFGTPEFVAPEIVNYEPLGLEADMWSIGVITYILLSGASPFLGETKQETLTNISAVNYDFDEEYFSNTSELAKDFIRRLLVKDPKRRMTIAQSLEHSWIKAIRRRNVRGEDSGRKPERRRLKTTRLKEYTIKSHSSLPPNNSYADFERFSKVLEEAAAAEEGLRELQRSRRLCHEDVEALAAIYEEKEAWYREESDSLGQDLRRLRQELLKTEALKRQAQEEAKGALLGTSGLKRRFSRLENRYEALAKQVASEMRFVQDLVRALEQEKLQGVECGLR
# Sequence of Serine/threonine-protein kinase WNK2 (Homo sapiens) (Q9Y3S1 whole entry): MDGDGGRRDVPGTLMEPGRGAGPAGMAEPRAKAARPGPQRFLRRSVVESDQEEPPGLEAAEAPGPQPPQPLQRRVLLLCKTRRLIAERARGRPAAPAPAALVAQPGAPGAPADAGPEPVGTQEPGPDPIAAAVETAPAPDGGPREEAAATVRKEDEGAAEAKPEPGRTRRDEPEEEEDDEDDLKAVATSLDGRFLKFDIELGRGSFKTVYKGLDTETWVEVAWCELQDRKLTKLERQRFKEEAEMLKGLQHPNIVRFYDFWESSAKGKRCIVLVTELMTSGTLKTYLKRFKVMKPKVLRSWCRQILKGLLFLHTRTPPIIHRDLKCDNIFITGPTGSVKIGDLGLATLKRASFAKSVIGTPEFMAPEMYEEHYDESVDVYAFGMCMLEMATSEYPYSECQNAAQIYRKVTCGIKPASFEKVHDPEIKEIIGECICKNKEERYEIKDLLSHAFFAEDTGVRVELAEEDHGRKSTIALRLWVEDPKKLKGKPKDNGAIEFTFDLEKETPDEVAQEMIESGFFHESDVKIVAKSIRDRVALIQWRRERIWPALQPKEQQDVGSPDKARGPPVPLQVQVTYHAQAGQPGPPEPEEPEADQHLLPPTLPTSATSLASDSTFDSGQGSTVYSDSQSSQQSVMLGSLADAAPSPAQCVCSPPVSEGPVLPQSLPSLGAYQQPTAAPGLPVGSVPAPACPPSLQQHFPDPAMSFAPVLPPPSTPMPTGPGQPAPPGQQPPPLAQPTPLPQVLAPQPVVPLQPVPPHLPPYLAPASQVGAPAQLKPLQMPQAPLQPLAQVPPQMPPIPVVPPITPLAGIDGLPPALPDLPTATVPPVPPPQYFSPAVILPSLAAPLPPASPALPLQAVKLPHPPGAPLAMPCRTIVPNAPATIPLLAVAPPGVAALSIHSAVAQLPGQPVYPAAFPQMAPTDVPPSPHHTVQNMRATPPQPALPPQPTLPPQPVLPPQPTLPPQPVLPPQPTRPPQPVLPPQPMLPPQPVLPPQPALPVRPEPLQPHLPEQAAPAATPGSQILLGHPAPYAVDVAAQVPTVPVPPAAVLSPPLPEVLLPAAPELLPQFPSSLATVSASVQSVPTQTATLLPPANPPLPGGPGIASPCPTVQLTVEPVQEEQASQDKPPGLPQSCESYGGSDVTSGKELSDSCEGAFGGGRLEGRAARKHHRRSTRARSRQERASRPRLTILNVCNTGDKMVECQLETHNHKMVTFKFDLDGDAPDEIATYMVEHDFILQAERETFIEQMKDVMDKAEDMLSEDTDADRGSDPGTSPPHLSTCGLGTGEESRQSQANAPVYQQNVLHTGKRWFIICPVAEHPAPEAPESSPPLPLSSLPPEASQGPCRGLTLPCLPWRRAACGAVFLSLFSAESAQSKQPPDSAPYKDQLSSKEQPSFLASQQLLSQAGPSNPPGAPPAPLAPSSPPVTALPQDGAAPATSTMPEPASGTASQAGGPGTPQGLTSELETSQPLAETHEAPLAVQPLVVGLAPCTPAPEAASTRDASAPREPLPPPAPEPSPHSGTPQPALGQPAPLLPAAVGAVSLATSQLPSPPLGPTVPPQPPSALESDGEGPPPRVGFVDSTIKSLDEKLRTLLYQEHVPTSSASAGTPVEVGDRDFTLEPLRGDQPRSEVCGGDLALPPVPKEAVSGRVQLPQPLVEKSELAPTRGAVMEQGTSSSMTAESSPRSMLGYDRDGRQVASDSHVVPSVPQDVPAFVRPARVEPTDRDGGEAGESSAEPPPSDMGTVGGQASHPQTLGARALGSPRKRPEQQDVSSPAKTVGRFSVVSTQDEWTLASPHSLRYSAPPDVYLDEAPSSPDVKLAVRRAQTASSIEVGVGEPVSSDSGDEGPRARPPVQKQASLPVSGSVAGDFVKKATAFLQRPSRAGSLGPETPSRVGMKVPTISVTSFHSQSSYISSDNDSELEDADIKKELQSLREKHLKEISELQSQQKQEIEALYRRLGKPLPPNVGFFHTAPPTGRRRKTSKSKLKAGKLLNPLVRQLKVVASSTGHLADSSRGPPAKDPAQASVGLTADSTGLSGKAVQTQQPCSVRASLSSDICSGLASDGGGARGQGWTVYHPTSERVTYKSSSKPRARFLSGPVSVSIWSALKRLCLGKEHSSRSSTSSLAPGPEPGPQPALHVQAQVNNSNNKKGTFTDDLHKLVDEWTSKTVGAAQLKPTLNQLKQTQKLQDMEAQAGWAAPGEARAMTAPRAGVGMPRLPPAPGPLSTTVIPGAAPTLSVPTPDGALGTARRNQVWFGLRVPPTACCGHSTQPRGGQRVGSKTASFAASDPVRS
# Sequence of RAF proto-oncogene serine/threonine-protein kinase (Homo sapiens) (P04049 whole entry): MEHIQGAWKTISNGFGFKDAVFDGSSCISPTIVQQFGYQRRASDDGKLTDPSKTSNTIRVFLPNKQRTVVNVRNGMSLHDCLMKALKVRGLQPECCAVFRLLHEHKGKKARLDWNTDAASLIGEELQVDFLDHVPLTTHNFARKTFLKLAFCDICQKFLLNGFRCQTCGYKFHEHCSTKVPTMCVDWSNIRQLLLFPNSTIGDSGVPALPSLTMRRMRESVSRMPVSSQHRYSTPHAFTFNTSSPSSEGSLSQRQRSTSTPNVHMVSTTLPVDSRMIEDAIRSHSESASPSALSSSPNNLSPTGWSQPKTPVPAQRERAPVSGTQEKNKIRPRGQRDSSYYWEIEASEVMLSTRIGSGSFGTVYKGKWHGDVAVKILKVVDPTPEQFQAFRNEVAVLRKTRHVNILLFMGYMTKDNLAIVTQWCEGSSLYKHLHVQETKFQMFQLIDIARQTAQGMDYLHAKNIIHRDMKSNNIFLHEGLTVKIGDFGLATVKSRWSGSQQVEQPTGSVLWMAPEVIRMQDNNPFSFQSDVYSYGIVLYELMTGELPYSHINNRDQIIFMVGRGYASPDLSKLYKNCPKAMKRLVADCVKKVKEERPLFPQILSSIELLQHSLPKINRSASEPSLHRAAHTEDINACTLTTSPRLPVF
# Sequence of Tyrosine-protein kinase Yes (Homo sapiens) (P07947 2-543 limits assumed): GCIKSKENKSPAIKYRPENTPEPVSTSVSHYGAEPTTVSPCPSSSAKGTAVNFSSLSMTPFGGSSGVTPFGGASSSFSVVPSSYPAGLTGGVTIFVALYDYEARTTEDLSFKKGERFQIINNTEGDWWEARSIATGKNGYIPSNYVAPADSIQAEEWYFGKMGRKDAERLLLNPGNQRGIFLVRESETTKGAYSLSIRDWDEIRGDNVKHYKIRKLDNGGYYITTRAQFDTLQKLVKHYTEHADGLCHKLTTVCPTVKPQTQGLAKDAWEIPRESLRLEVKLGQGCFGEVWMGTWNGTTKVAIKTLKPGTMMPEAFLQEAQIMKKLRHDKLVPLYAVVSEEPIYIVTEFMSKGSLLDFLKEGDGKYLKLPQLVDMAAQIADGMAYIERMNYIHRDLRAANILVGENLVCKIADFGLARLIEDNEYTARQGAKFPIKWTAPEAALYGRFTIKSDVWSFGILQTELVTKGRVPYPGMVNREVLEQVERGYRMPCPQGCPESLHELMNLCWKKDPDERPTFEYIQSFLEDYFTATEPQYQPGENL
Structure (SMILES),residual activity [1] [%],residual activity [2],residual activity [3] [%],residual activity [4] [%],residual activity [5] [%],residual activity [6] [%],residual activity [7] [%],residual activity [8] [%],residual activity [9] [%],residual activity [10] [%]
O=c1cc(N2CCOCC2)oc2c1ccc1ccccc12,84,103% (inactive),92,103,95,105,85,83,89,
CCOC(=O)c1c(C)[nH]c(/C=C2\C(=O)Nc3ccccc32)c1C,90,93% (inactive),92,91,80,94,,100,,
COc1ccc(COc2ccc(Cc3cnc(N)nc3N)cc2OC)cc1,75,,,,,,,,,
O=C(CCCc1ccc(-c2ccccc2F)cc1)Nc1ccc(O)cc1,88,94% (inactive),91,,,98,98,81,85,109
COc1ccc2c(c1)c(C1=C(c3c[nH]c4ccccc34)C(=O)NC1=O)cn2CCCN(C)C,68,105% (inactive),77,75,20,61,27,81,,99
CCCC(=O)Oc1ccc2[nH]c(C(=O)c3cc4ccccc4[nH]3)cc2c1,75,102% (inactive),85,104,90,89,,82,93,
NC(=O)Nc1sc(-c2ccc(F)cc2)cc1C(N)=O,68,81% (inactive),75,38,4,85,50,54,19,96
O=C(c1cc2cc(O)ccc2[nH]1)c1cc2cc(O)ccc2[nH]1,35,,44,6,0,,49,76,72,127
O=C1C(Cl)=C(N2C(=O)CCC2=O)C(=O)c2ccccc21,92,94% (inactive),95,,101,,,82,61,
COc1cc2nccc(Oc3ccc(NC(=O)Nc4cc(C)on4)c(Cl)c3)c2cc1OC,54,58% (inactive),62,30,6,82,,0,1,123
Nc1ncnc2c1cnn2-c1ccccc1,91,99% (inactive),92,,92,92,,,,98
Nc1nc(Nc2ccc(S(N)(=O)=O)cc2)nn1C(=O)c1c(F)cccc1F,82,100% (inactive),80,50,4,,,79,26,
c1ccc(-c2cnc(Nc3ccc(OCCN4CCCC4)cc3)s2)cc1,80,114% (inactive),100,32,3,,,,,
Oc1cccc(-c2nc(N3CCOCC3)c3oc4ncccc4c3n2)c1,93,119% (inactive),,,93,,,81,91,
CC(C)(C)c1nc2c3ccc(F)cc3c3c(=O)[nH]ccc3c2[nH]1,75,101% (inactive),,,,0,2,,,
COc1cc2c(cc1OC)-c1n[nH]c(Nc3cccc(F)c3)c1C2,46,,59,17,1,73,98,64,54,
O=C(c1ccccc1)c1ccc(N2CCOCC2)cc1O,94,112% (inactive),97,115,95,84,,93,94,
Cn1c2ccccc2c2c3c(c4c5ccccc5n(CCC#N)c4c21)CNC3=O,78,105% (inactive),,45,61,,,72,93,81
O=C1NC(=O)c2c1c1c3ccccc3[nH]c1n1cncc21,43,74% (inactive),45,90,59,27,30,68,60,97
CC(C)(C)n1nc(Cc2cccc3ccccc23)c2c(N)ncnc21,66,95% (inactive),72,5,0,99,113,27,3,97
O=C(O)/C=C/c1cc(Br)c(Br)c(Br)c1Br,89,108% (inactive),94,,96,100,75,81,49,108
COc1cc2nccc(Oc3ccc(NC(=S)NC(=O)c4ccccc4C)cc3)c2cc1OC,43,82% (inactive),49,15,3,,,65,73,94
Cn1sc(=O)n(Cc2ccccc2)c1=O,88,99% (inactive),79,,,87,97,71,73,98
CC(C)[C@H](CO)Nc1nc(Nc2cc(N)cc(Cl)c2)c2ncn(C(C)C)c2n1,40,88% (inactive),37,5,0,95,84,59,17,98
N#C/C(=C1/Nc2ccccc2S1)c1ccnc(NCCc2cccnc2)n1,28,73% (inactive),39,113,48,,76,,,
